Activity calls are given as the source filed them. Unless noted, how the calls were made is not given here.
How the values were obtained:
[1] = compound effects on lung adenocarcinoma cell viability – A549, calcein-AM fluorescence, 48 h, basal, profiling panel (AID 1162); details: higher = more signal; further: test concentration not given here
[2] = compound effects on differentiated 3T3-L1 adipocyte viability – cell-based, 3T3-L1 adipocytes, calcein-AM fluorescence, 48 h, basal, profiling panel (AID 1163); details: 3T3-L1 adipocytes viability, higher = more signal; further: test concentration not given here
[3] = compound effects on hepatocellular carcinoma cell viability – HepG2, calcein-AM fluorescence, 48 h, basal, profiling panel (AID 1164); details: higher = more signal; further: test concentration not given here
[4] = compound effects on multiple myeloma cell viability – MM1S, calcein-AM fluorescence, 48 h, basal, profiling panel (AID 1165); details: higher = more signal;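 further: viability of MM1S multiple myeloma cells under basal unstimulated conditions; test concentration not given here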
[5] = calcein-AM signal in unstimulated myeloma cells – cell-based, calcein-AM fluorescence, 48 h, PK04 Diversity Set, profiling panel (AID 1166); details: RPMI8226 myeloma viability, higher = more signal;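 further: cells grown under basal conditions without added stimulus; test concentration not given here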
[6] = JC-1 mitochondrial signal, unstimulated HepG2 cells – cell-based, JC-1 fluorescence, 24 h, 100 nL compound, profiling panel (AID 1167); details: HepG2 mitochondrial potential, higher = more signal; further: test concentration not given here
[7] = JC-1 mitochondrial signal, unstimulated adipocytes – cell-based, JC-1 fluorescence, 3T3-L1 adipocytes, 24 h, 100 nL compound, profiling panel (AID 1168); details: JC-1 mitochondrial fluorescence, higher = more signal, called active from +8 up or from −8 down; further: test concentration not given here
[8] = JC-1 mitochondrial signal, unstimulated myeloma cells – cell-based, JC-1 fluorescence, RPMI8226, 24 h, 100 nL compound, profiling panel (AID 1169); details: JC-1 mitochondrial potential fluorescence, higher = more signal; further: test concentration not given here
[9] = JC-1 mitochondrial signal, unstimulated MM1S myeloma – cell-based, JC-1 fluorescence, 24 h, 100 nL compound, profiling panel (AID 1170); details: MM1S mitochondrial potential, higher = more signal; further: test concentration not given here
[10] = resazurin metabolic signal in A549 cells – cell-based, resazurin fluorescence, 24 h, PK04 Diversity Set, profiling panel (AID 1171); details: A549 viability, higher = more signal, called active from +8 up or from −8 down; further: test concentration not given here
[11] = resazurin metabolic signal in HepG2 cells – cell-based, resazurin fluorescence, 24 h, PK04 Diversity Set, profiling panel (AID 1172); details: HepG2 viability, higher = more signal; further: test concentration not given here
[12] = budding yeast growth changes without added modifier – OD600, strain BY4716, 24 h, basal condition, primary screen (AID 1173); details: S. cerevisiae BY4716 growth, OD600, 24 h; higher = more signal, called active from +8 up or from −8 down
[13] = viability profiling in MM1S myeloma cells – cell-based, resazurin fluorescence, basal, 24 h, PK04 Diversity Set, profiling panel (AID 1174); details: higher = more signal, called active from +8 up or from −8 down; further: test concentration not given here
[14] = biological target: Dihydroorotate dehydrogenase (quinone), mitochondrial (Plasmodium falciparum (isolate 3D7)) (UniProt Q08210); experiment: inhibition of P. falciparum DHODH – biochemical, C-terminal His tag, absorbance 600 nm, primary screen (AID 1175); details: PfDHODH enzyme, DCIP absorbance 600 nm; higher = more signal, called active from +8 up or from −8 down;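 further: recombinant parasite enzyme with a five histidine tag at its C terminus; test concentration not given here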
Chain of Dihydroorotate dehydrogenase (quinone), mitochondrial (Plasmodium falciparum (isolate 3D7)) (Q08210 whole entry, looked up): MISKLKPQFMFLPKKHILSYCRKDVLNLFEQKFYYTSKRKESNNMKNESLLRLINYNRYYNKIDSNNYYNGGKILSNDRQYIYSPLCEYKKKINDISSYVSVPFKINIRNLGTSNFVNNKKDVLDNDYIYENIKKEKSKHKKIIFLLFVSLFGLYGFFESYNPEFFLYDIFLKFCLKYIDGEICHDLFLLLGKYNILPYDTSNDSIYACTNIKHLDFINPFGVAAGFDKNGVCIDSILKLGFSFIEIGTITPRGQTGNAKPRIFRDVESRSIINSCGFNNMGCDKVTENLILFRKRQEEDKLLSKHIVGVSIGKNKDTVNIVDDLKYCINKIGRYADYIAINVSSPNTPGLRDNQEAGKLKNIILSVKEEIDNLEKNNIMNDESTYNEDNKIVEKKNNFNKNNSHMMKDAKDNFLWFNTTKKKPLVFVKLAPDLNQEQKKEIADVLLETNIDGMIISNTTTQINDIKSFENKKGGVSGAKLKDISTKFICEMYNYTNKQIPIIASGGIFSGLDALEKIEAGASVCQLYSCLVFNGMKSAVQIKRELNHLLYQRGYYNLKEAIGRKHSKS

[15] = inhibition of PAO1 biofilm formation – strain PAO1, LB-PBS medium, absorbance 600 nm, primary screen (AID 1176); further: test concentration not given here; details: P. aeruginosa PAO1 growth/biofilm, A600, 12 h; higher = more signal
[16] = growth modulation of vineyard yeast isolate – strain RM11-1a, OD600, basal, 24 h, primary screen (AID 1177);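 further: cultures grown under basal conditions with no added stressor; test concentration not given here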; details: S. cerevisiae RM11-1a growth, OD600, 24 h; higher = more signal, called active from +8 up or from −8 down
[17] = growth of efflux-deficient E. coli DRC39 – strain DRC39, OD650, 24 h, E. coli filamentation inducers, primary screen (AID 1178);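 further: growth measured as culture turbidity by optical density at 650 nm; test concentration not given here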; details: E. coli DRC39 acrAB, higher = more signal, called active from +8 up or from −8 down
[18] = growth of efflux-deficient E. coli DRC39 – strain DRC39, OD650, 48 h, E. coli filamentation inducers, primary screen (AID 1179);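 further: screen aims at cell division blockers that make cells filament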; details: E. coli DRC39 delta-acrAB growth, higher = more signal, called active from +8 up or from −8 down
[19] = viability profiling in RPMI8226 myeloma cells – cell-based, resazurin fluorescence, basal, 24 h, PK04 Diversity Set, profiling panel (AID 1180); details: higher = more signal;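 further: RPMI8826 multiple myeloma cell line at 5000 cells per well; test concentration not given here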
[20] = biological target: E3 ubiquitin-protein ligase XIAP (Homo sapiens) (UniProt P98170); experiment: small molecules binding XIAP protein – biophysical, small-molecule microarray, fluorescence 635 nm, primary screen (AID 1181); details: higher = more signal;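 further: score merges 667 nm emission and signal to noise over triplicate slides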
Chain of E3 ubiquitin-protein ligase XIAP (Homo sapiens) (P98170 whole entry, looked up): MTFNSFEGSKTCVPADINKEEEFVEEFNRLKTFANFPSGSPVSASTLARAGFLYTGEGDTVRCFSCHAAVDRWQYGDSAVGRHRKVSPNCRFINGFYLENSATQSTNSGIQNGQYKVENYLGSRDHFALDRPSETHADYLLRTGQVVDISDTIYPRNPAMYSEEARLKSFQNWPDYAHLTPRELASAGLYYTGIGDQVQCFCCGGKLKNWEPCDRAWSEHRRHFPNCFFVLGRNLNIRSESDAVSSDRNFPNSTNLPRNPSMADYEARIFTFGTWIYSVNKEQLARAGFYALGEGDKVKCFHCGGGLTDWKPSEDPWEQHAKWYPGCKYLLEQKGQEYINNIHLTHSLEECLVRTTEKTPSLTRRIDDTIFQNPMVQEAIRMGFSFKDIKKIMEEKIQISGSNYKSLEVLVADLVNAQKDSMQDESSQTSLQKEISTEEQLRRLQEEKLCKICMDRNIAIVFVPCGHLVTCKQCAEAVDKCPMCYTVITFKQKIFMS

SMILES | z-score [1] | z-score [2] | z-score [3] | z-score [4] | z-score [5] | z-score [6] | z-score [7] | z-score [8] | z-score [9] | z-score [10] | z-score [11] | z-score [12] | z-score [13] | composite z-score [14] | z-score [15] | z-score [16] | z-score [17] | z-score [18] | z-score [19] | composite z-score [20]
CN(C)CCCN1C(=O)[C@@]2(c3ccc([N+](=O)[O-])cc3)CC(=O)N(CC34CC5CC(CC(C5)C3)C4)[C@@H]2c2ccc(CO)cc21 | 2.86 | 0.338 | 0.28 | -0.18 | 0.621 | 0.474 | 1.38 (inactive) | -0.0069 | 0.41 | -0.928 (inactive) | -0.349 | 0.24 (inactive) | -0.752 (inactive) | -7.42 (inactive) | -0.121 (inactive) | 0.536 (inactive) | 0.384 (inactive) | 0.567 (inactive) | -0.959 | -0.02
C=CC1c2cc(O)c(OC)cc2CCN1Cc1sc2ccccc2c1Cl (stereo not given) | -4.28 | 0.155 | -4.42 | -3.24 | -4.45 | -3.08 | -0.224 (inactive) | -0.811 | -0.358 | -0.784 (inactive) | -0.62 | -18.3 (active) | -0.467 (inactive) | -1.04 (inactive) | -0.227 (inactive) | -3.6 (inactive) | 0.243 (inactive) | -0.404 (inactive) | -0.802 | 0.265
O=C1OC[C@@H](c2ccccc2)N2CC(/C=C/c3ccccc3)=CC12 (stereo not given in full) | -0.488 | -0.125 | -0.255 | -0.0482 | -0.267 | -0.251 | 0.291 (inactive) | -0.306 | 0.00388 | 1.05 (inactive) | 0.015 | -2.25 (inactive) | 0.0637 (inactive) | 0.685 (inactive) | -0.14 (inactive) | 0.388 (inactive) | -0.338 (inactive) | -0.827 (inactive) | 0.594 | -0.102
C[C@@H]1ON(c2ccc(C(=O)OC(C)(C)C)cc2)[C@H](c2ccc(Br)cc2)[C@H]1C(=O)N1C(=O)OC[C@H]1Cc1ccccc1 | 0.136 | 0.393 | 0.889 | -0.486 | -0.403 | 0.401 | -0.728 (inactive) | -1.1 | 0.24 | 1.23 (inactive) | 0.318 | 0.0743 (inactive) | 0.652 (inactive) | 0.315 (inactive) | 0.224 (inactive) | 0.538 (inactive) | 0.488 (inactive) | 0.46 (inactive) | 1.23 | -0.16
C=CCC(OC(C)=O)[C@@H]1[C@@H](N(Cc2cc3ccccc3o2)C(=O)c2ccc(C)cc2)c2cc(OCCCO)ccc2N1C(=O)Cc1ccc2ccccc2c1 (stereo not given in full) | 2.34 | 0.133 | 1.18 | -0.623 | -0.802 | 3.42 | -0.577 (inactive) | 0.0031 | 0.718 | 1.65 (inactive) | 0.85 | 0.0206 (inactive) | -0.589 (inactive) | 0.507 (inactive) | -0.501 (inactive) | 0.554 (inactive) | 0.964 (inactive) | 1.08 (inactive) | 0.305 | 0.162
CC(=O)N1Cc2ccccc2C[C@]2(N=C(c3ccc(OCCCO)cc3)O[C@@H]2c2ccccc2)C1=O | -1.07 | 0.749 | -0.351 | -2.28 | -3.5 | 0.462 | -0.202 (inactive) | -0.954 | -0.637 | -2.76 (inactive) | -0.908 | -0.776 (inactive) | -2.6 (inactive) | -0.375 (inactive) | 0.122 (inactive) | 1.93 (inactive) | 1.55 (inactive) | 1 (inactive) | -3.96 | 0.247
COCC(=C=CC[C@H](O)c1cccc(OCCO)c1)C[C@H](O)c1ccccn1 | 1.39 | 0.101 | 1.25 | 0.0467 | 0.461 | 0.843 | 1.49 (inactive) | 0.237 | -0.664 | 1.22 (inactive) | 1.51 | 1.65 (inactive) | 0.959 (inactive) | -0.672 (inactive) | 0.437 (inactive) | 1.07 (inactive) | 1.38 (inactive) | 1.23 (inactive) | 1.66 | -0.0453
O=C1O[C@@H](c2ccccc2)[C@@H](c2ccccc2)N2[C@@H](c3ccc(O)cc3)[C@]3(C(=O)Nc4ccc(C#CCCO)cc43)[C@@H](C(=O)NC[C@H](O)c3ccccc3)[C@H]12 | 0.479 | 0.269 | 0.333 | -0.121 | 0.671 | -1.93 | -1.16 (inactive) | 0.198 | -0.667 | 0.588 (inactive) | 1.29 | -0.169 (inactive) | 0.214 (inactive) | 0.129 (inactive) | -0.192 (inactive) | 0.376 (inactive) | 0.6 (inactive) | 0.242 (inactive) | 1.33 | 0.363
COc1cc(CO)cc(I)c1O[C@H]1C=C(C(=O)NCCO)C[C@@H](NCc2ccccc2F)[C@@H]1O | 0.687 | -0.512 | 0.496 | 0.0067 | 0.12 | -0.0312 | -0.561 (inactive) | 0.231 | -1.59 | 0.106 (inactive) | -0.0271 | -2.31 (inactive) | -0.233 (inactive) | 1.28 (inactive) | -0.365 (inactive) | 1.09 (inactive) | 0.491 (inactive) | 0.41 (inactive) | 0.559 | 0.0669

Source: PubChem BioAssay
